Pf Dd2 inh: blocks in vitro growth of P. falciparum Dd2 | P. falciparum Dd2 growth, SYBR Green, 72 h | Potency, µM (series often up to 28.9 µM), inactives show at the highest dose activity, negative = inhibition, hits mostly inhibitors | 120,000 compounds, 4.3% hits | AID 1347417; active = well fitted inhibition curve with a large enough effect;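 also: plate controls were DMSO vehicle for no effect and reference drug for full effect; nearly all actives have a fitted effect of over 65% in size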
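Readout: SYBR Green fluorescence, 485 nm excitation, 535 nm emission, after ~16 h lysis at 37C. Before that, Dd2-infected red cells (2.5% hematocrit) grew 72 h with compound, 29 uM top final concentration.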
* hit, by the source's call; i = inactive; [ ] = dose if it differs, or a comment. The full list was thinned out, with hits kept by preference. Potency is read from the fitted curve at half-maximal effect.

SMILES	Pf Dd2 inh
CCCCS(=O)(=O)c1oc(-c2ccc(F)cc2)nc1S(=O)(=O)c1ccccc1	-24%
CC(C)(C)c1ccc(-c2cc(C[C@H]3CNCC[C@H]3CC(=O)O)no2)cc1	-18%[44.1 µM]
CCn1nc(-c2ccccc2CN2CCOCC2)nc1N(C)C	-7%
CNC(=O)[C@@H]1C[C@@H](O)CN1C1CCN(C(=O)c2cccc(OC)c2)CC1	-6%
COc1ccc(C(=O)N2CCCC3(C2)C(=NC2CCCCC2)NC(=O)N3c2cccc(OC)c2)cc1 (centres undefined)	8%
Cc1cccc(CSc2nc3cccnc3n2Cc2ccc(C(=O)NCc3ccco3)cc2)c1	-14%
Cc1oc(C(O)c2ccccc2)nc1C(=O)Nc1ccc2c(c1)NC(=O)CO2 (centres undefined)	10µM*
Cc1ccccc1Nc1c(-c2ccc(Cl)s2)nc2c(C)cccn12	-11%
N#Cc1ccc(C(=O)NC2CCN(c3cc(-c4ccc(Cl)cc4)[nH]n3)C2)cc1 (centres undefined)	7.9µM*
COc1cccc(C(=O)Nc2ccc3ncnc(N4CCCCC4)c3c2)c1	i
Cc1noc(C)c1-c1cc(-c2ccccc2)cn2cncc12	5.6µM*
CCN(CC)C(=O)c1cc2c(n1C)CCN(Cc1ccc(F)cc1)C2	8.9µM*
CC1(C(=O)NC2CCOCC2)CN(Cc2ccccc2)Cc2ccc(Nc3ccccc3)nc21 (centres undefined)	-23%
CC(=O)c1ccc(N2CCN(c3ncnc4c3cnn4C)CC2)cc1	i
Cc1ccc(CN(Cc2cccn2-c2nnc(N3CCCC3=O)s2)C(=O)Nc2cc(C)cc(C)c2)cc1	3.2µM*
Cn1cccc1C(=O)N[C@H]1CCN2C(=O)N(c3cccc(F)c3)C(=O)[C@@H]2C1	-11%[44.1 µM]
COc1ccc(N2CCN(C(=O)Cn3c(-c4cccc(Cl)c4)nc(C)c(CCO)c3=O)CC2)cc1	i
C[C@]1(CO)[C@H]2Cc3sc(NC(=O)c4ccco4)nc3[C@@H](CC(=O)O)[C@]2(C)CC[C@H]1O	i
Cc1ccc(-n2c(=O)c3c(cc(C)n3C)n(CC(=O)Nc3ccc4c(c3)OCO4)c2=O)cc1	-2%
O=C(Cn1nc2c(cc1=O)CCCC2)NCCc1ccc(O)cc1	8%
Cc1cc(C)c(Cn2c3ccccc3c3cnn(CC(=O)N4CCCCCC4)c(=O)c32)c(C)c1	7.1µM*
CC1=C[C@@H](CNS(=O)(=O)c2cccs2)[C@H](C(C)C)C[C@H]1CC(=O)NCCN1CCOCC1	-12%
CCc1noc(-c2ccn3c(CNC(=O)c4cc5ccccc5[nH]4)nnc3c2)n1	-10%
Cc1nc(-c2c3n(c(=O)n(CC(=O)Nc4cccc(C(C)C)c4)c2=O)CCCCC3)no1	-18%
O=C1NCc2ccccc2CC12CCN(Cc1ccc([N+](=O)[O-])cc1)C2 (centres undefined)	-1%
SMILES	Pf Dd2 inh
CC1CCc2c(sc(NC(=O)Cc3ccccc3)c2C(=O)Nc2ccc(Cl)cc2)C1 (centres undefined)	10µM*
O=C(NCc1ccccc1)N1CC(n2cc(C(=O)N3CCOCC3)nn2)C1	-6%
COc1ccc(-c2cc3ccc(O)c(CN4CCCCC4C)c3oc2=O)cc1OC (centres undefined)	7.1µM*
O=C(c1nc(-c2ccccc2)c2ccccn12)N1CCN(c2ncccn2)CC1	-6%
COc1cccc(C2Cn3nnc(-c4nc(-c5ccc(C(F)(F)F)cc5)no4)c3CO2)c1 (centres undefined)	-13%
O=C(c1cc(F)ccc1F)N1CCC(N2CC3CC(C2)[C@H]2CCCC(=O)N2C3)CC1 (some centres undefined)	-15%
COc1nc2c(cc1CNC(=O)C1CCCC1)C(=O)N(CCc1ccccn1)C2	-20%
CCOC(=O)c1[nH]c(=O)[nH]c1C1CC(=O)Nc2c1cnn2C(CC)CC (centres undefined)	0%
CC(C(N)=O)N1CCC2(CC1)C(=O)N(C)c1ccccc12 (centres undefined)	-4%
O=C([C@@H]1C[C@H](Oc2ccccc2)CN1C(=O)C1CCCCC1)N1CCCC1	-24%
Cc1cc(C)n(CCC(=O)NCC2CCN(c3cc(-c4ccccc4)[nH]n3)CC2)n1	11µM*
N#Cc1cccc(CN2CC[C@@H]3OCC(=O)N(Cc4c[nH]c5ccccc45)[C@H]3CC2)c1	i
CC1(C)[C@H](Cc2cc(CCO)on2)C[C@@H]1NC1CCCCC1	-10%[44.1 µM]
Cc1nn2c(c1-c1ccccc1-c1ccccc1)N(C(=O)c1cccnc1)CCC2	i
O=C(C1CCCC1)N1CCc2onc(-c3ccc(C(F)(F)F)cc3)c2C1	-8%
COc1ccc(Nc2ncc(C(=O)N3CCN(c4ccc(OC)cc4)CC3)c3ccccc23)cc1	i
CCC(=O)Nc1ccc2nnc(-c3ccc(C(=O)Nc4ccc5c(c4)OCCO5)cc3)n2c1	0.28µM*
O=C(Nc1ccc2c(N3CCCCC3)ncnc2c1)c1ccc(F)c(F)c1	2µM*
O=C(C[C@@H]1C[C@H]2O[C@H](CNCc3ccncc3F)[C@@H](O)[C@H]2O1)N1CCC(F)(F)C1	26%[44.1 µM]
O=C(c1cc(C2CC2)[nH]n1)N1CCc2n[nH]c(=O)n2CC1	i
O=C(c1ccc(Cl)nc1)N1CCC(N2CC3CCCN3C2=O)CC1 (centres undefined)	19%
CCc1cc(=O)n(CC(=O)Nc2ccc(C)cc2Cl)c(N2CCOCC2)n1	i
Cc1ccc(-c2nnc(C3CN(C(=O)Cc4cccc(F)c4)CC34CCOCC4)o2)cc1 (centres undefined)	i
Cc1ccc(C2=Nc3ccccc3N(CC(=O)NCc3ccc(F)cc3)C(=O)C2)cc1C	-17%
COc1ccccc1CCNC(=O)C1CC(c2ccc(F)c(C)c2)CN(C(=O)C2CC2)C1 (centres undefined)	0%
SMILES	Pf Dd2 inh
CCCCNC(=O)Cc1csc2nc(C)c(-c3cc(C)n(-c4cccc(C)c4)n3)c(=O)n12	i
CCOC(=O)N1CCN(C(=O)CN(c2ccccc2F)S(=O)(=O)c2ccc(C)cc2)CC1	-16%
COCCCn1c(C)cnc1C1CCN(C(=O)NC2CCCCC2)C1 (centres undefined)	-14%
Cc1ccc(-n2ncc(C(=O)NC3CCN(Cc4ccccc4)CC3)c2C2CCN(C(=O)OC(C)(C)C)CC2)cc1C	i
CNC(=O)[C@@H]1CN(C(=O)Cc2ccc(Br)cc2)C[C@H]1CO	13%
COc1ccc(NC(=O)c2nc(-c3ccc(C)cc3)n3c2CCCCC3)c(OC)c1	3%
COc1ccc(NC(=O)CSc2nc(-c3ccccc3)cc(-c3cc(OC)c(OC)c(OC)c3)c2C#N)c(OC)c1	6.3µM*
O=C(c1ncn[nH]1)N1CCc2ccc(S(=O)(=O)NCC3CCCO3)cc2C1 (centres undefined)	17%
COc1ccc(/C=C/C(=O)Nc2nc3n(n2)C(c2ccccc2)C=C(c2ccc(Cl)cc2)N3)cc1 (centres undefined)	5µM*
CS(=O)(=O)N[C@@H]1[C@@H](NC(=O)CCC2=NNC(=O)CC2)[C@H]2CCO[C@H]21	-6%
COc1cc(F)ccc1-c1cc(-c2cn[nH]c2)c2cncn2c1	i
CCN(CC)c1ccc(CN(C(=O)Cc2coc3ccc(C)cc23)C2CCS(=O)(=O)C2)cc1 (centres undefined)	13µM*
COCCOC(=O)C1=C(C)N=C2SC=C(CC(=O)NCc3cccc(F)c3)N2C1c1ccccc1 (centres undefined)	-18%
CC(C)(C)c1ccc(OCc2nc3ccccc3n2CCOc2ccccc2)cc1	-21%
COc1cc(CNc2ccc3[nH]c(=O)[nH]c3c2)cc(Cl)c1OCc1ccccc1F	-17%
COc1cc(C(CC(=O)Nc2cccc(C(C)=O)c2)N2Cc3ccccc3C2=O)cc(OC)c1OC (centres undefined)	10µM*
